Experimental findings from PubChem BioAssay AID504332 (National Center for Advancing Translational Sciences (NCATS), 2011) are described below.

In all, about 350,000 compounds went through this assay and about 31,000 (8.9%) were called active. Another 15% or so got no clear call; they are omitted. This is one part of a sample in which actives are shown more often than they occur. A number with no mark means an inactive call. Calls come from the whole dose curve; as a rule, active = well fitted inhibition curve with a large enough effect; inconclusive = small, poorly fitted or top-dose-only effect; inactive = no such curve, though single readings can be large or run the other way.
% is set by controls: 0 for no effect and ±100 for the full control effect; potency is the fitted concentration of half-maximal effect.

The target of the experiment is Histone-lysine N-methyltransferase EHMT2 (Homo sapiens) (UniProt Q96KQ7). The experiment in a line: qHTS Assay for Inhibitors of Histone Lysine Methyltransferase G9a. Note: nearly all actives have a fitted effect of over 75% in size. The conditions noted are these: G9a H3K9 monomethylation, AlphaScreen, 2 h; series mostly up to 59 µM; activity, negative = inhibition: at the top concentration. Put shortly: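 AlphaScreen read-out: biotin-H3K9 peptide (500 nM) methylation by 20 nM enzyme with 20 uM SAM, 2 h at room temperature after 15 min compound preincubation; anti-monomethyl H3K9 antibody plus donor/acceptor beads, 10 min dark.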
Sequence of Histone-lysine N-methyltransferase EHMT2 (Homo sapiens) (Q96KQ7 913-1193 limits assumed): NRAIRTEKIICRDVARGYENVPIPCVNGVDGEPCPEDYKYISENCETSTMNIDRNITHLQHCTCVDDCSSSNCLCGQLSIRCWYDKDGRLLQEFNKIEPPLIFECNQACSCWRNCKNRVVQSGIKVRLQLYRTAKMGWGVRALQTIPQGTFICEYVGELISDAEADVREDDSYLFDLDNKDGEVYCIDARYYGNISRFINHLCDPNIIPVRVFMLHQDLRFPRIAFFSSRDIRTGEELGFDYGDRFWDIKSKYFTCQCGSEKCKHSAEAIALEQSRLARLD
A general note: In qHTS, concentration-response curves come from the screen itself.
`Cc1ccc(C)c(OCC(=O)NNC(=O)C2CCC2)c1`: the activity, negative = inhibition is -2.65% [at 12.7 µM].
`Cc1nnc(NC(=O)CSc2nccn2-c2cccc(C)c2C)s1`: the Potency is 50.1 µM (active).
Consider `O=C(NCCc1ccccc1)C(=O)NCC(c1ccco1)S(=O)(=O)c1ccccc1` (stereo not given), for which the “activity, negative = inhibition” value was -6.5%.
Regarding `CCCCN(C(=O)c1nn(C)c(=O)c2ccccc12)c1c(N)n(CCC)c(=O)[nH]c1=O`, the “activity, negative = inhibition” value was -30.6% [at 12.7 µM].
Same read-out and setting: then `CCCCNC(=O)CSc1nc2cc3c(cc2c(=O)n1CCCCCC(=O)NCc1ccc2c(c1)OCO2)OCO3`, with 5.98%.
Take `COC(=O)c1c(NC(=O)c2cccs2)sc2c1CCCC2`: the “activity, negative = inhibition” value was -19.4%.
Take `CCOc1ccc(CCNC(=O)c2ccc3c(c2)sc2nc(-c4ccc(F)cc4)cn23)cc1OCC`: the “activity, negative = inhibition” value was 1.74%.
As to `CC(=O)C[C@@H](O)CC(=O)[C@H]1OC(=O)CCCCCCc2ccccc21`, the “activity, negative = inhibition” value is 7.19% [at 0.501 µM].
Still for that read-out and setting: with `CCOc1ccc(CNC(=O)c2ccc3c(c2)nnn3C2CCCC2)cc1` the figure was 7.24%; with `Cc1nn(C(=O)c2c(F)cccc2F)c(C)c1S(=O)(=O)N1CCOCC1`, 8.64%.
With `COc1ccc(C(=O)N2CCN(c3ncccn3)CC2)cc1S(=O)(=O)N1CCOCC1`, the activity, negative = inhibition was 10.4% [at 12.7 µM].
On to `Cc1nc2ccc(C(=O)O)cc2[nH]1`, for which the Potency was 70.8 µM (active).
As to `COc1ccccc1C(CNC(=O)c1cccc(NS(=O)(=O)c2ccc(Br)cc2)c1)N(C)C` (stereo not given), the “activity, negative = inhibition” value was -36.2% [at 102 µM].
Turning to `Cc1ccccc1S(=O)(=O)N1[C@@H](c2cccc(Cl)c2)C(C(=O)O)=CC[C@H]1c1ccc(Cl)cc1`, the “activity, negative = inhibition” value was -5.32% [at 2.33 µM].
Still for that read-out and setting: then `COc1ccc2c(C)c(CCC(=O)NCc3ccc(OC)c(OC)c3)c(=O)oc2c1`, with 18.4%.
On to `O=C(Nc1cccc(O)c1)c1ccc(C(=O)c2ccccc2)o1`, for which the “activity, negative = inhibition” value is 2.32% [at 102 µM].
For `COc1cccc(NC(=O)c2ccccc2N(Cc2ccccc2)S(C)(=O)=O)c1`, the “activity, negative = inhibition” value was 19.2% [at 0.501 µM].
With `CC(=O)Nc1ccc(NC(=O)c2ccc3c(c2)C(=O)N(c2ccccc2C)C3=O)cc1`, the Potency was 39.8 µM (active).
Consider `CC(=O)Nc1cc(C(=O)O)ccc1S(=O)(=O)c1ccc(Cl)cc1`, for which the Potency was 50.1 µM (active).
As to `CCN(CCCNC(=O)CSc1cc(=O)n(C)c2cc(Cl)ccc12)Cc1ccccc1`, the “activity, negative = inhibition” value was -26.4% [at 102 µM].
Turning to `CC(=O)Nc1ccc2nc(SCCOc3cc(C)cc(C)c3)sc2c1`, the “activity, negative = inhibition” value was -9.85%.
Consider `CCOC(=O)CSc1nc2sc3c(c2c(=O)[nH]1)CC(C)(C)OC3`, for which the activity, negative = inhibition is -73.9% [at 102 µM].
Consider `CCC[C@H]1CCCC/C=C\CCCC(=O)OCCN1C(=O)OC(C)(C)C`, for which the activity, negative = inhibition was 5.32% [at 2.33 µM].
In the case of `Cc1cc(C)c(C2C3=C(Nc4c2c(C)nn4-c2ccccn2)c2ccccc2C3=O)c(C)c1` (stereo not given), the Potency was 11.2 µM (active).
Take `CCOC(=O)C1=C(CN2CCCCCC2)NC(=O)NC1c1cccc([N+](=O)[O-])c1` (stereo not given): the “activity, negative = inhibition” value was -40.2% [at 102 µM].
Take `CCCCN(C(=O)c1ccc(C)o1)c1c(N)n(CCCC)c(=O)[nH]c1=O`: the “activity, negative = inhibition” value was 4.93% [at 0.501 µM].
Regarding `O=c1cc(COc2cccc(C(F)(F)F)c2)nc2sc3c(n12)CCCC3`, the “activity, negative = inhibition” value was 4.72%.
With `Cc1ccc(N2CC(C(=O)N3CCC4(CC3)CC(=O)c3ccccc3O4)CC2=O)cc1C` (stereo not given), the activity, negative = inhibition was 6.18% [at 0.501 µM].
With `Cc1c(CCNC(=O)c2ccc(C(F)(F)F)cc2)sc2nc(-c3ccc(F)cc3)nn12`, the “activity, negative = inhibition” value is -4.14%.
Regarding `CCCCNC(=O)N1CCCC(N(C)CCc2ccc(OC)c(OC)c2)C1` (stereo not given), the “activity, negative = inhibition” value is 38.3% [at 102 µM].
On the same count and under the same terms, then `COc1cccc(NC(=O)CC2C(=O)NCCN2C(=S)Nc2ccc(F)cc2)c1` (stereo not given), with -29.9% [at 102 µM]; and `COc1ccccc1N1CCN(c2ccc(=O)n(CC(=O)NCc3ccc(OC(C)C)cc3)n2)CC1`, with -1.85%.
Consider `O=C(COC(=O)c1cccc(Cl)c1)Nc1ccc2[nH]c(=O)[nH]c2c1`, for which the “activity, negative = inhibition” value is 10.7% [at 2.33 µM].
For `CCOc1ccc(C(=O)Nc2cc(OC)ccc2OC)cc1`, the activity, negative = inhibition was 20% [at 102 µM].
As for `O=C(c1cn(-c2ccccc2)nc1-c1cccnc1)N1CCN(S(=O)(=O)c2ccccc2F)CC1`, the “activity, negative = inhibition” value was -2.44% [at 12.7 µM].
Regarding `Cc1[nH][nH]c(=O)c1N=Nc1ccccc1`, the Potency was 50.1 µM (active).
For the compound `CC(Sc1ncnc2c1cnn2-c1ccccc1)C(=O)Nc1ccc(N2CCOCC2)cc1` (stereo not given), the activity, negative = inhibition was 9% [at 0.501 µM].
Same read-out and setting: with `CCOC(=O)C1CCCN(CC(=O)Nc2cc(C)c3c(=O)oc4ccccc4c3n2)C1` (stereo not given) the figure was -12%; with `Cn1c(-c2ccco2)nc2cc3ccccc3cc21`, 8.95% [at 0.0925 µM]; with `COc1ccccc1OCC(=O)OCc1cc(-c2ccco2)on1`, 3.66% [at 12.7 µM].
Same read-out and setting: then `O=C(COc1ccc(Cl)cc1)Nc1ccc(-c2nc3cc(Cl)ccc3o2)c(O)c1`, with 35.9%.
Turning to `C=CCN1C(=O)C(O)(CC(=O)c2ccc(Cl)cc2)c2ccccc21` (stereo not given), the Potency is 44.7 µM (active).
`O=C(N/N=C/c1ccc([N+](=O)[O-])cc1)c1c[nH]c2ccccc12`: the activity, negative = inhibition is -27.9% [at 102 µM].
In the case of `Cc1csc(NC(=O)C2CCN(S(=O)(=O)c3ccccc3)CC2)n1`, the “activity, negative = inhibition” value is -7.29% [at 102 µM].
Take `COc1ccc(NC(=O)CN2CCCN(Cc3ccccc3)S2(=O)=O)cc1`: the “activity, negative = inhibition” value was 2.42%.
Turning to `CCOC(=O)c1c(NC(=S)NC(=O)c2ccco2)sc2c1CCCC2`, the activity, negative = inhibition is -1.7% [at 102 µM].
For `CCCOc1ccc(NC(=O)CC2C(=O)N(C)C(=S)N2Cc2ccc3c(c2)OCO3)cc1` (stereo not given), the “activity, negative = inhibition” value is -3.34%.
Take `Cc1cccc(N2Cc3ccccc3C2=NC(=O)c2ccc(Cl)nc2)c1`: the Potency was 11.2 µM (active).
Turning to `COc1ccc(C(=O)N(CCN2CCOCC2)CC(=O)NC2CCCC2)cc1OC`, the Potency was 50.1 µM (active).
As to `Cc1ccnc(NS(=O)(=O)c2ccc(NC(=O)c3oc4ccccc4c3C)cc2)n1`, the Potency was 25.1 µM (active).
As for `CCC1CCCCN1C(=O)Cn1c(=O)n(CCCCCC(=O)NCc2ccccc2)c(=O)c2sccc21` (stereo not given), the “activity, negative = inhibition” value is -0.514%.
On the same count and under the same terms, with `O=C(NNC(=O)c1ccc(Cl)cc1Cl)c1cccs1` the figure was 1.93% [at 102 µM]; with `CCCNC(=O)CCn1cc(-c2ccc(OC)cc2)nc1CCN`, -5.65% [at 2.33 µM].
Still for that read-out and setting: then `COc1ccc(C(=O)OCC(=O)N2CC(=O)Nc3ccccc32)cc1Br`, with -27.7% [at 102 µM].
Turning to `CCC1=Nc2cc(C(=O)NCC(C)c3ccccc3)ccc2Sc2ccc(C)cc21` (stereo not given), the “activity, negative = inhibition” value is -7.48%.
As for `O=C(COC(=O)c1cc2c(s1)CCCC2)NCc1ccccc1Cl`, the activity, negative = inhibition is 7.22% [at 102 µM].
As to `CS(=O)(=O)Nc1ccc(C2=NN(S(C)(=O)=O)C(c3cccs3)C2)cc1` (stereo not given), the “activity, negative = inhibition” value is -27.8% [at 102 µM].
In the case of `Cc1cccc(OCCSc2nc3ccccc3n2CC(=O)N2CCCCC2)c1C`, the Potency was 12.6 µM (active).
In the case of `COc1cccc(NC(=O)CCNS(=O)(=O)c2ccc3c(c2)oc(=O)n3C)c1`, the “activity, negative = inhibition” value was 1.31% [at 0.0925 µM].
With `CCOC(=O)Nc1sc(C(=O)N(C)C)c(C)c1C(=O)OCC`, the “activity, negative = inhibition” value is 27.3% [at 102 µM].
